GDH-TPI counter-1 = GDH-TPI coupled enzyme inhibition counter-screen; AID 588335; 360,000 compounds, 1.2% hits; inhibition, % at 4.8 µM; GDH-TPI coupled enzyme counterscreen, NADH absorbance; in the data active means inhibition above about 30%
Mtb bLac sens = beta-lactam sensitization of Mtb H37Rv. M. tuberculosis H37Rv growth with meropenem, percent inhibition. 330,000 compounds, 0.27% hits. inhibition, % at 25 µM;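 further: growth measured after seven days incubation then overnight dye step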
FBA Mtb inh = Mtb fructose-bisphosphate aldolase inhibition; P9WQA3; purified M. tuberculosis FBA, fluorescence read-out; inhibition, % at 1 µM; 360,000 compounds, 2.3% hits; AID 588726; in the data active means inhibition above about 27%
Target sequence (P9WQA3 whole entry, looked up): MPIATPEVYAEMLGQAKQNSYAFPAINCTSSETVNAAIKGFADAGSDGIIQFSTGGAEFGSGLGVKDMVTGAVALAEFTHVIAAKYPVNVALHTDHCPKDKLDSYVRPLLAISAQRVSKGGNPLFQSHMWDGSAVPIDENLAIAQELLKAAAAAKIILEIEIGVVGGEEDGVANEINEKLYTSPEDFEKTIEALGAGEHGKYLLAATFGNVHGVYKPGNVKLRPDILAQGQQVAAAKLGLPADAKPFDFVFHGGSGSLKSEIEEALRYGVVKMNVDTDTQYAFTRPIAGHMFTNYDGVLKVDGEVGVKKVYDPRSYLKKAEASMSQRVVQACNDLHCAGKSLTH
Mtb hypoxia rep = reduces hypoxia-regulated biosensor signal in M. tuberculosis; M. tuberculosis hypoxia-regulated fluorescent reporter, fluorescence; AID 1159583; 300,000 compounds, 0.1% hits; fluorescence inhibition, % (concentration not given with the values); in the data active means fluorescence inhibition mostly above about 23%, no sharp cut-off; inactive means mostly below about 17%
VHR inh abs = inhibitors of human VHR1 phosphatase (DUSP3); recombinant VHR phosphatase, pNPP absorbance; 290,000 compounds, 0.52% hits; P51452; inhibition, % at 13.3 µM; in the data active means inhibition above about 50%
Target sequence (P51452 whole entry, looked up): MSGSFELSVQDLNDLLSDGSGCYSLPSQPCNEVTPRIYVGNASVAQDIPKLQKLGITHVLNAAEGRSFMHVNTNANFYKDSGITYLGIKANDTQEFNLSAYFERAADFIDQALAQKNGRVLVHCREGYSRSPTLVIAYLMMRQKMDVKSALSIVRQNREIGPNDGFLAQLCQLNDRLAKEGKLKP
Mtb FBA inh conf = Mtb FBA inhibition, confirmed; shares compounds with FBA Mtb inh; purified M. tuberculosis FBA, fluorescence read-out; inhibition, % at 1 µM; 5,600 compounds, 78% hits; in the data active means inhibition above about 27%
GDH-TPI counter-2 = GDH-TPI inhibition counter-screen for FBA inhibitors | GDH-TPI coupled enzyme counterscreen, fluorescence | AID 652141 | inhibition, % at 1 µM | shares compounds with FBA Mtb inh | 5,600 compounds, 81% hits; in the data active means inhibition above about 10%
GDH-TPI dose = inhibits GDH-TPI coupling enzymes in dose response; shares compounds with FBA Mtb inh; GDH-TPI coupled enzyme assay, fluorescence, artifact counterscreen; IC50, µM; 170 compounds, 79% hits; AID 652145
Hits are given with their value; i = inactive; nt = no result given; + = active, no number. Rows were chosen to be rich in hits. Some 3.6% of all compounds tested hit in one or more screens of this group. Unless noted, how the calls were made is not given here.

SMILES | GDH-TPI counter-1 | Mtb bLac sens | FBA Mtb inh | Mtb hypoxia rep | VHR inh abs | Mtb FBA inh conf | GDH-TPI counter-2 | others
CCCn1c(-c2cccs2)nc2c1c(=O)[nH]c(=O)n2Cc1ccccc1 | i | i | 33 | i | i | 131 | 102
COc1cc(C(=O)NCC(=O)OC(C)C(=O)Nc2ncc(Cl)cc2Cl)cc(OC)c1OC (stereo not given) | i | i | 48 | i | i | 69 | 74
Cc1cc(=O)oc2cc(OCC(=O)N3CCC(O)CC3)c(Cl)cc12 | i | i | i | i | i | nt | nt
O=C(CNS(=O)(=O)c1cccs1)N1CCN(c2ccccc2F)CC1 | i | i | i | i | i | nt | nt
CC(C)[C@@]1(NC(=O)C2CC3c4cccc5[nH]cc(c45)CC3N(C)C2)O[C@@]2(O)C3CCCN3C(=O)C(Cc3ccccc3)N2C1=O (stereo not given in full) | nt | nt | nt | i | nt | nt | nt
CC1(C)c2ccccc2N2CCC(=O)NC21C=Cc1ccco1 (stereo not given) | nt | nt | nt | i | nt | nt | nt
Cc1cc2[nH]c(=O)c(=O)[nH]c2cc1S(=O)(=O)NC1CCC(C)CC1 (stereo not given) | i | i | 29 | i | i | 191 | 188
COc1cccc(-c2nc3ccc(C(=O)NC(C)Cc4cccnc4)cc3o2)c1 (stereo not given) | i | i | 43 | i | i | 65 | 32
COc1ccc2c(c1)CCC1C2CC[C@]2(C)C(C(=O)O)CC12 (stereo not given in full) | nt | nt | nt | i | nt | nt | nt
COc1ccccc1C1C2=C(CCCC2=O)N(CC(=O)O)C2=C1C(=O)CCC2 | i | i | 40.4 | nt | i | i | i
COc1ccc2nc(Nc3nc4cc5c(cc4s3)OCO5)sc2c1 | i | i | 57.4 | i | i | + | +
CC(=O)Oc1ccc(C(=O)Nc2ccc3c(c2)C(=O)N(CCC(=O)O)C3=O)cc1 | i | i | 47 | i | i | 132 | 110
CC(NC(=O)c1ccccc1NS(C)(=O)=O)c1ccccc1 (stereo not given) | i | i | 41.6 | nt | i | 132.7 | 106.3
CCN1C(=O)C2C(c3ccc(SC4CCCCC4)cc3)N3CCCC[C@@]3(C(=O)OC)C2C1=O (stereo not given in full) | nt | nt | nt | i | nt | nt | nt
C#CCOCCOCCOCCNc1nc(N2CCN(C(=O)C(C(C)C)n3cc(CCO)nn3)CC2)nc(N2CCN(C(=O)C(C(C)CC)n3cc(CCCCN)nn3)CC2)n1 (stereo not given) | nt | nt | nt | i | nt | nt | nt
Cc1cc(O)c(C=NNc2ccc(F)cc2)c(=O)o1 | nt | nt | nt | i | nt | nt | nt
CCc1cc(=O)oc2cc(C)cc(OCC(C)=O)c12 | i | i | 77.1 | i | i | 56.1 | 46.4
Clc1cnc(NN=Cc2ccncc2)c(Cl)c1 | nt | nt | nt | i | nt | nt | nt
COCC(C)NC(=O)CCS(=O)(=O)c1nc(-c2ccc(OC)cc2)cc(C(F)(F)F)n1 (stereo not given) | 36 | i | 78 | i | i | + | +
CCOC(=O)c1[nH]c(C)c(C(O)=C2C(=O)C(=O)N(CCN(C)C)C2c2ccncc2)c1C (stereo not given) | nt | nt | nt | i | nt | nt | nt
c1ccc(-c2nnc(-c3ccco3)o2)cc1 | i | i | 42 | i | i | 64 | 49
O=C(O)CCN(CCC(=O)O)c1ccccc1 | i | i | i | i | i | nt | nt
CCCCn1c(=O)c(-c2ccccc2)c(O)c2ccccc21 | i | i | 31 | i | i | 112 | 92
O=C(O)c1cccc(Nc2nc(-c3cc4ccccc4oc3=O)cs2)c1 | i | i | 28.4 | i | i | 84.0 | 71.8
CCc1ccc(-n2nc3cc(C)c(N)cc3n2)cc1 | i | i | 56 | i | i | 63 | 69
SMILES | GDH-TPI counter-1 | Mtb bLac sens | FBA Mtb inh | Mtb hypoxia rep | VHR inh abs | Mtb FBA inh conf | GDH-TPI counter-2 | others
CC1CN(C(C)CO)C(=O)c2cc(NC(=O)CCN3CCOCC3)ccc2OC1CN(C)C(=O)Nc1ccccc1 (stereo not given) | nt | nt | nt | i | nt | nt | nt
CCCn1c(CCC(=O)O)ccc1-c1ccccc1 | i | i | i | i | i | nt | nt
CCOC(=O)Cn1c(=O)cc(C)c2ccccc21 | i | i | i | i | i | nt | nt
Cc1cc(=O)oc2cc(OCC(=O)N3CCOCC3)c(Cl)cc12 | i | i | 109 | i | nt | + | +
NC(=NO)c1ccccc1-n1cccc1 | nt | nt | nt | i | nt | nt | nt
COc1cc2c(c(OC)c1OC)-c1c(cc3c(c1OC)OCO3)C1OC2C(C)C1C (stereo not given) | nt | nt | nt | i | nt | nt | nt
CNC(=O)/C(C#N)=C/c1c(N2CCN(c3ccc(OC)cc3)CC2)nc2c(C)cccn2c1=O | i | i | 36.7 | i | nt | + | 142.4
COc1cc(/C=C2\C(=O)N(c3ccc(NC(C)=O)cc3)N=C2c2ccccc2)ccc1O | i | i | i | i | i | nt | nt
CC1(C)CC(=NNC(=S)Nc2ccccc2F)c2cc(O)ccc2O1 | nt | nt | nt | i | nt | nt | nt
COc1ccc(-c2cc(-c3cccnc3)c(C#N)c(N)n2)cc1 | i | i | 71 | i | i | 135 | 106
CCCCC1OC2(C)OC(=N)C1(C#N)C(C#N)(C#N)C2c1ccccc1 (stereo not given) | i | i | 77.7 | i | i | 115.8 | 82.8
CCOc1nc2ccccc2cc1/C=C/C(=O)O | i | i | i | i | i | nt | nt
CNC(=O)/C(C#N)=C/c1c(N2CCCCCC2)nc2c(C)cccn2c1=O | i | i | 28.4 | i | nt | + | 184.1
CC1CN(C(C)CO)C(=O)c2cccc(NC(=O)NC3CCCCC3)c2OC1CN(C)C(=O)Nc1ccccc1 (stereo not given) | nt | nt | nt | i | nt | nt | nt
O=C(O)CCN1C(=O)c2ccc(NC(=O)Cc3ccc(Cl)cc3)cc2C1=O | i | i | 31 | i | i | 167 | 154
CC(C)CC1CN=C(Nc2ccccc2)N1CCCCc1ccccc1 (stereo not given) | nt | nt | nt | i | nt | nt | nt
CCN(CC)c1ccc(C=C2NC(=O)NC2=O)cc1 | nt | nt | nt | i | nt | nt | nt
O=C(O)c1cc(C2CC2)nn1-c1ccccc1 | i | i | i | i | i | nt | nt
O=C(O)c1ccccc1NC(=O)N1CCOCC1 | i | i | 32.5 | i | i | 111.9 | 89.6
O=C(Nc1ccccc1Cl)ON=C(c1ccccc1)c1ccccn1 | nt | nt | nt | i | nt | nt | nt
COC(=O)C1(C#N)C(c2ccccc2)C1(C(=O)OC)C(=O)OC (stereo not given) | i | i | i | i | i | nt | nt
COC1=Nc2ccccc2N2CCN=C12 | nt | nt | 66 | nt | nt | i | i | GDH-TPI dose=3.5
O=C(NC(=Cc1ccc([N+](=O)[O-])cc1)C(=O)N1CCCCC1)c1ccccc1 | nt | nt | nt | i | nt | nt | nt
CC1CCN(Cc2cc(=O)oc3cc4c(cc23)CCCC4)CC1 | i | i | i | i | i | nt | nt
N#C/C(=C(/O)c1cc2ccccc2o1)c1nc2ccccc2s1 | i | i | i | i | i | nt | nt
CN(C)C(=O)c1c(NC(=O)c2ccccc2)sc2c1CCC2 | i | i | i | i | i | nt | nt
Cc1cc(=O)oc2cc(OCC(=O)N3CCCC3)c(Cl)cc12 | i | i | 31 | i | nt | i | 24

Compound activity deposited in PubChem BioAssay by several laboratories.
